Source: PubChem BioAssay (Broad Institute)
Only a selection was taken, and hits are over-represented in it overall.
MITF inh: blocks MITF activity | 0.28% of 37,000 active | inhibition, % (concentration not given with the values) | TRPM1 promoter luciferase, luminescence, 24 h; in the data active means inhibition above about 85%;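 further: human melanocyte line stably carrying TRPM1 promoter luciferase reporter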
Hedgehog inh: blocks Sonic Hedgehog signaling | Shh-LIGHT2 Gli-luciferase reporter, 30 h | inhibition, % (no concentration beside the values) | 2.1% of 22,000 active;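 active means mean inhibition across valid replicates above about 65%, limit read from the data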;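 further: pathway switched on by Shh-conditioned medium diluted 1 in 25 in low serum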
PD-1 reversal: reversal of PD-1 mediated T-cell inhibition; activation, % (test concentration not listed); primary human CD4 T cells, PD-L1 beads, CellTiter-Glo 96 h; 29,000 tested, under 10 active; call rule not given here;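 further: 0% = median vehicle wells and 100% = positive control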
* marks the source's active call; other numbers are inactive results; x = not tested or not shown.

SMILES	MITF inh	Hedgehog inh	PD-1 reversal
C[C@@H]1CN([C@@H](C)CO)C(=O)c2cc(NC(=O)Cc3cn(C)c4ccccc34)ccc2O[C@H]1CN(C)S(=O)(=O)c1ccc(Cl)cc1	20.7	x	-0.7
Cc1ccc(C(=O)Cn2c3c(sc2=N)CCCC3)cc1	88.2*	76.0*	x
COC(=O)Nc1ccc(S(=O)(=O)N(C)C)cc1	12.6	x	1.3
COC(=O)c1ccc(NC(=O)CSC(=S)N2CCOCC2)cc1	6.5	67.9*	3.8
COC(=O)/C=C/S(=O)(=O)c1ccc(NC(C)=O)cc1	21.4	94.4*	-4.8
Cc1cc(OCC(=O)Nc2ccccc2[N+](=O)[O-])ccc1Cl	-47.5	x	x
CC(C)c1ccc(OCC(=O)Nc2ccc(O)cc2C(=O)O)cc1	-2.6	x	0.0
C[C@@H]1CCCCO[C@@H](CN(C)C(=O)Nc2ccc(F)cc2)[C@@H](C)CN([C@H](C)CO)C(=O)c2cc(NS(=O)(=O)c3cn(C)cn3)ccc2O1	13.1	-8.0	-0.2
C[C@H]1CN([C@@H](C)CO)C(=O)Cc2cc(NC(=O)CCN3CCOCC3)ccc2O[C@@H]1CN(C)Cc1ccc(-c2ccccc2)cc1	-11.7	65.1*	-0.2
C[C@H]1CN([C@@H](C)CO)C(=O)c2cccc(NS(=O)(=O)c3ccccc3)c2O[C@@H]1CN(C)Cc1ccc(Cl)c(Cl)c1	-9.9	1.9	0.1
COc1ccc(NC(=O)c2ccc3c(=O)n(Cc4ccco4)c(=S)[nH]c3c2)cc1OC	5.1	77.2*	0.0
Cc1cccc(C)c1NC(=O)CSc1nc2c(cc1C#N)CCC2	5.0	x	x
C[C@H](CO)N1C[C@H](C)[C@H](CN(C)S(=O)(=O)c2cccs2)Oc2c(NC(=O)c3ccc(-c4nccs4)cc3)cccc2C1=O	45.3	92.0*	-3.4
CC(=O)c1ccc(NC(=O)CSc2nnc(N)n2-c2ccccc2)cc1	-64.0	x	0.5
O=C1NCC2(CCN(CCc3ccccc3)CC2)O1	12.4	12.6	x
C[C@H](CO)N1C[C@H](C)[C@@H](CN(C)C(=O)Nc2ccc(F)cc2)Oc2c(NS(C)(=O)=O)cccc2C1=O	-9.9	28.5	x
NNC(=O)c1cc2c(s1)-c1ccccc1CC2	-5.1	-63.6	-21.7
C[C@@H]1CN([C@H](C)CO)C(=O)c2cccc(NC(=O)c3ccc(-c4nccs4)cc3)c2O[C@H]1CN(C)S(=O)(=O)c1ccc(Cl)cc1	7.7	75.5*	x
CCc1nc2n[nH]c(N)c2c2c1COC(C)(C)C2	-10.5	-33.9	-1.4
O=C(O)C1CC=C(Cl)CC1C(=O)Nc1ccc(Br)cc1 (stereo not drawn)	-7.2	x	x
C[C@H](CO)N1C[C@H](C)[C@H](CN(C)S(=O)(=O)c2ccc(Cl)cc2)Oc2c(NC(=O)c3ccncc3)cccc2C1=O	-10.2	110.7*	-0.4
COc1c(O)cc2oc3cc(O)c(CC=C(C)C)c(O)c3c(=O)c2c1CC=C(C)C	49.9	10.6	-14.2
CCC(C)C1NC(=O)C(CCC(=O)O)N(C)C(=O)C(C(C)C)N(C)C(=O)CNC(=O)C2CCCN2C(=O)C(Cc2ccccc2)NC(=O)C(C(C)CC)OC(=O)C(CCC(=O)O)N(C)C(=O)C(C(C)C)NC(=O)C2CCCCN2C1=O (stereo not drawn)	58.5	100.0*	2.1
COc1cccc(N(CC(=O)Nc2ccc(F)cc2F)S(C)(=O)=O)c1	-0.5	x	0.5
COc1ccc(S(=O)(=O)Nc2ccc3c(c2)C(=O)N([C@H](C)CO)C[C@H](C)[C@@H](CN(C)C(=O)Nc2ccc(F)cc2)OCCCC[C@@H](C)O3)cc1	10.5	74.1*	x
SMILES	MITF inh	Hedgehog inh	PD-1 reversal
C[C@@H]1CN([C@H](C)CO)C(=O)c2cccc(NC(=O)NC3CCCCC3)c2O[C@H]1CN(C)Cc1ccc(Oc2ccccc2)cc1	73.3	-34.7	-4.3
Cc1ccc(Cc2nn3c(C(=O)c4cccs4)nn(-c4ccc(Cl)cc4)c3nc2=O)cc1	22.7	67.1*	0.7
CC(C)=CCc1c(O)cc2oc3c(CC=C(C)C)c(O)c(O)c(CC=C(C)C)c3c(=O)c2c1O	x	102.5*	x
Cc1noc(C)c1NC(=O)Nc1ccc2c(c1)C(=O)N([C@@H](C)CO)C[C@@H](C)[C@@H](CN(C)S(=O)(=O)c1cccs1)O2	-4.7	-1.8	0.8
COc1ccccc1CCNC(=O)c1cc(-c2ccccn2)nc2c(C)c(Cl)ccc12	16.4	x	x
Oc1c(C(Nc2cccc(Cl)c2)c2cccnc2)ccc2cccnc12 (stereo not drawn)	37.2	74.8*	-3.8
C[C@@H]1CN([C@@H](C)CO)C(=O)c2cccc(NC(=O)c3cnccn3)c2O[C@@H]1CN(C)Cc1ccncc1	0.3	4.5	0.5
